Over roughly 59,000 sequences, the read-out has its median near -0.00055; the lowest 2% begin near -2. Shown is part of a subset that was picked to be rich in the lowest values.

The nature of the test: Identification of proteins required for the processing of the EWS-FLI1 nascent transcript.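 Further: robust z of luciferase light less the median z of siRNAs with the same seed.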 Conditions: TC32 Ewing sarcoma NR0B1-luc vs CMV-luc (EWS-FLI1 target promoter against control promoter), 48 h; screened at 20 nM (by protocol). The procedure, abridged: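 Three siRNAs per gene, each in a separate well at 20 nM, were transfected into TC32 cells bearing either reporter construct. Luminescence was measured two days on, and per-gene comparison relied on seed-corrected Z values.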
Regarding UUCUCGUUGAUCUUUUUGG against CPXCR1, the seed-corrected z-score is -0.131.

Sequence AUACAGAACAUAGUGGUUG against PSMD3 registered a seed-corrected z-score of -1.41.

On to UUUCGAGAAAUAAUACACC against RPA1, for which the seed-corrected z-score is -0.401.

Regarding UCUGUUCUCGGUCAAAGAC against DCAF11, the seed-corrected z-score was -0.91.

As to UCAAAUUCGUCCUGGGUCC against UGT1A5, the seed-corrected z-score is -1.44.

Turning to UUGUAUUCAUCCUUGAAGC against CCDC89, the seed-corrected z-score is -2.42.

Turning to UUAAUGGUCCUGUAGUAAC against MTMR1, the seed-corrected z-score is 0.139.

As for UAGUUGUCGGUAUCUGUCC against CSPP1, the seed-corrected z-score is -2.38.

Take AAAGUCCCAAGUGCUAAGA against FAM180B: the seed-corrected z-score was 2.95.

UAAAAUAUCAAGCGAAUCA against LOC399886 had a seed-corrected z-score of 0.0836.

For AAUCUAACUGCAUUCGUUG against RSBN1L, the seed-corrected z-score was 0.409.

Consider UUAACUGCAGGCUUAUACU against AKR1B1, for which the seed-corrected z-score worked out at -1.42.

CAAGUGGAUCGAGCUUGCG against RPL29P12: the seed-corrected z-score is 0.225.

Turning to UAAAGACUACAAGCACAGC against OR51B5, the seed-corrected z-score is -2.14.

Turning to UGAGUGAUAGUCUAGACUC against SOX9-AS1, the seed-corrected z-score was 0.0191.

For the sequence UUAGUUAUAACAUAUGACU against LINC00900, the seed-corrected z-score was -0.697.

On to UUCCGGUAGAAGAUGAGCC against SHMT2, for which the seed-corrected z-score is 0.314.

Turning to AACCGCUCCAUUUUUGCUC against POM121L12, the seed-corrected z-score turned out to be 0.212.

Regarding UGACUGACACUUUCAAAGC against SHC1, the seed-corrected z-score is -0.358.

For the sequence UUGCAGAUCUUUUCGCACC against S100A9, the seed-corrected z-score is -0.59.

Regarding UAGUUGUCGACGAGCACGC against MUC5AC, the seed-corrected z-score is -2.79.

Consider AAACGAAACAUGACGACAC against RSG1, for which the seed-corrected z-score came out at -0.0435.

As for UCUUUGAACAGGAUAAACC against HNRNPAB, the seed-corrected z-score is 0.756.

As for AAGGUAAACAUGUUCUCGC against TARSL2, the seed-corrected z-score was 0.287.

As for AGUAUAACCAGUGGGAGGC against EWSR1, the seed-corrected z-score was -5.73.

ACACCUGUGACUAAGACCC against SDR39U1: the seed-corrected z-score was -0.296.

Turning to UUCCUUCUUAGGUUUCUUC against LRRC59, the seed-corrected z-score is 0.83.

As for UUCGUGUAGACUGACCUUC against LRCH1, the seed-corrected z-score is -9.4.

Regarding UUAGUCCAGAGGUUUCAUC against PCAT18, the seed-corrected z-score was -0.77.

Consider UCGGAUGUAUCUGAGGUGC against DCAF8L1, for which the seed-corrected z-score is -0.269.

Consider UUCUGUACGCAGGUGAUUG against COL1A1, for which the seed-corrected z-score was 0.0612.

Turning to AAGGCAUUAAGACUCUUGG against HDAC3, the seed-corrected z-score is -0.388.

Regarding UCGUGGUUCUCAAUUUUGC against PKLR, the seed-corrected z-score is -0.494.

Sequence UUUGGUGAUUUCAUAAUCC against PCDH18 displayed a seed-corrected z-score of -0.027.

As to UACAGACAUAUGUACAUCC against CCDC12, the seed-corrected z-score is -2.89.

The sequence UUCAGUUGAAUUCCAAAGG against ARHGAP28 gave a seed-corrected z-score of 0.997.

Regarding UUGGUGUCCGGAGAGGUGU against IRF3, the seed-corrected z-score was -0.0987.

UAUUCGUUAUCAAAUUGUG against TMOD3 yielded a seed-corrected z-score of 0.393.

Sequence AUUGUUUGUGGUAUUGUAG against CRHR1 showed a seed-corrected z-score of 0.211.

As to AUAGGAGUAAGAAUUUUUG against NUDT10, the seed-corrected z-score is -0.635.

Take UAUCAUAUUUAAGAGACUG against TSSC1: the seed-corrected z-score was found to be 0.912.

On to UAAGCACACAUUUACUUGG against HIST1H2BG, for which the seed-corrected z-score is 0.782.

UAUGUAACAGGAUCCUGCC against RFC1 returned a seed-corrected z-score of 0.0202.

As to ACAGCGUACAGCAAACACG against TMEM54, the seed-corrected z-score was -12.

For UGAGUAAACAGCCUCAGUC against CMIP, the seed-corrected z-score was -0.223.

For the sequence AAAUCAUAAACCAUCUUUG against OR2L2, the seed-corrected z-score is 1.05.

In the case of ACCUCUGCAUCUCUUGUUC against TCF23, the seed-corrected z-score was -2.43.

The sequence UUUCCGAUGAUGGUAACCA against OR7C2 gave a seed-corrected z-score of 0.217.

The sequence UCAGCAGAUCUUGACAGUC against LYZL6 yielded a seed-corrected z-score of 0.253.

Consider AUCGUAGUCAGUGUAUCUG against PPARGC1B, for which the seed-corrected z-score amounted to -0.163.

In the case of AAAUCGUUAGUUGAGGAGC against USP53, the seed-corrected z-score is 0.292.

Take UUCGUAUUAAGAACUGCAG against PSMD1: the seed-corrected z-score was -2.79.

Consider UAUCAUAUGAUGCAUAAGC against ANGPTL5, for which the seed-corrected z-score was 0.711.

UCAUGUACACUGCUAAUUC against SLC30A10 came in with a seed-corrected z-score of 0.696.

Regarding UAGGUUGCAUCAUAGAGGG against CFL1, the seed-corrected z-score is -2.11.

Consider UCAUAGGUCACAAAGGUGC against KIF9, for which the seed-corrected z-score is 0.0712.

Regarding UUUGUAGAGAAGUUUCACC against ZNF517, the seed-corrected z-score came to 0.211.

On to UGGGCUUGUAGAAGUGUCU against DGAT1, for which the seed-corrected z-score was -0.22.

For the sequence AAAGGAGCAUAAAUUUAGU against LOC400867, the seed-corrected z-score was 2.06.

Turning to AUAAAUGAUACGGGUGCUC against TPI1, the seed-corrected z-score is -0.201.

Take UGCAGUAGAAUUUACACGC against RB1: the seed-corrected z-score is -2.42.

With UUUGUGGUUAUUCUUUUAU against CDC42EP2, the seed-corrected z-score was -0.0752.

Sequence UACUAACUUUUCGAUGUCC against MX2 came in with a seed-corrected z-score of 0.257.

As for UAAGGCCCAAAUUUGUCUC against HSF4, the seed-corrected z-score was -0.0642.

Take UUGGGUGCGAUCUGCAGAC against LINC00304: the seed-corrected z-score is -0.536.

Take AAAUGUACAGGGAUCCAGG against ACCSL: the seed-corrected z-score was -2.2.

As for UGGGUAUUUGAUCUUGUCG against LZTR1, the seed-corrected z-score was -1.37.

Take AACUGUCAAUGGUUGAAGC against FCGR2A: the seed-corrected z-score is -0.901.

On to AAGGUGCACAAGUAAAGCC against LOC730100, for which the seed-corrected z-score was -2.05.

In the case of AAAGUACUCCGUAUUUCCC against SLC35D2, the seed-corrected z-score was found to be -1.42.

Consider AUAUCAAUGAUUGAGAGGU against OR4F15, for which the seed-corrected z-score is 0.359.

ACAGGUGCAUUGGACUUGG against KCTD15: the seed-corrected z-score is -3.06.

For UCUGUUUGAUGUUAGGUUG against PACS1, the seed-corrected z-score is -0.0479.

In the case of UCCUUUACCGAUUUCAGUU against XRCC3, the seed-corrected z-score came out at -0.609.

Take UUAACUGCUAGUGUAUUGG against TCP1: the seed-corrected z-score was -1.18.

UACUCUUUUCCACGAAUCC against CCDC141 gave a seed-corrected z-score of -0.626.

As to UAAAUGGCCGUGAUCAAUC against PRDM16, the seed-corrected z-score stood at -0.168.

Take AAAGCAAAUAGUAUGGUUC against ATG5: the seed-corrected z-score is 0.522.

UUCUUGGUAAGAUCGAGAG against RNF43: the seed-corrected z-score was -2.77.

For the sequence UUCGUAGUGGAGUGAAUCC against DHH, the seed-corrected z-score was -0.195.

For UCACUAAUAGGAUCUUCGC against RAB3GAP1, the seed-corrected z-score is 0.413.

In the case of UUUCCCAUCCUUAAAGAGC against PTGS1, the seed-corrected z-score is -0.201.

As to UCCUUAAUUUGAUAUUUGC against MAGEA8, the seed-corrected z-score stood at -0.105.

As for AAGGUAACCAGCUCGAUGG against RPL7AP27, the seed-corrected z-score was -0.369.

Regarding CGCGUACUGACGGAAACAC against RPS29P3, the seed-corrected z-score is 0.649.

The values above are taken from PubChem BioAssay AID1159506 (National Center for Advancing Translational Sciences (NCATS), 2015).
